These results are taken from PubChem BioAssay (NCI).

Structures are written as SMILES. Compounds without any hit were thinned out: in the full panel of roughly 83,000, 20% have a hit.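 For each line, cells grew in 96-well plates with the test compound present at a single concentration for 48 hours.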 Values without a mark were called inactive. Activity calls are given as the source filed them. How the source made its calls: active means growth percent below 10; inactive means the rest.

Some test systems named below: RPMI-8226 leukemia; OVCAR-8 ovarian; OVCAR-5 ovarian; OVCAR-4 ovarian; SK-OV-3 ovarian; IGROV1 ovarian; OVCAR-3 ovarian; HS 578T breast; NCI/ADR-RES ovarian; T-47D breast.
Common to all, as to experiment: NCI-60 one-dose screen, 48 h (100 = growth as untreated, 0 = no growth, -100 = all killed)
Common to all, as to conditions: 10 µM unless noted

Regarding `Cc1nc2sc(C(=O)Nc3ccccc3)c(N)c2cc1C(C)O` (stereo not given), the growth in the experiment with RPMI-8226 leukemia was 16.9%; in the experiment on OVCAR-8 ovarian, 36.4%; in the experiment on OVCAR-5 ovarian, 51.3%; in the experiment on OVCAR-4 ovarian it was 64.5%; with SK-OV-3 ovarian, 31%; in the experiment on IGROV1 ovarian, 40.2%. The growth is 21.8% in the experiment with OVCAR-3 ovarian, 44.9% with HS 578T breast, 15.4% in the experiment with NCI/ADR-RES ovarian and 44.6% with T-47D breast.

Consider `N#CC1C(c2ccc(Cl)cc2)=Nc2c(c(-c3ccccc3)nn2-c2ccccc2)C12C(=O)Nc1ccc(Cl)cc12` (stereo not given), for which the growth was 24.7% with RPMI-8226 leukemia; 64.6% with OVCAR-8 ovarian; 65.2% with OVCAR-5 ovarian; 34.4% with OVCAR-4 ovarian; 68.6% in the experiment with SK-OV-3 ovarian; 42.1% in the experiment with IGROV1 ovarian. Also, the growth with OVCAR-3 ovarian was 49.7%; in the experiment on HS 578T breast, 51.4%; in the experiment with NCI/ADR-RES ovarian, 67.6%; in the experiment with T-47D breast, 46.7%.

In the case of `O=C(/C(=C\c1c(-c2ccccc2)[nH]c2ccccc12)S(=O)(=O)c1ccccc1)c1ccccc1`, the growth in the experiment on RPMI-8226 leukemia was -34.2% (active); with OVCAR-8 ovarian, 66.2%; in the experiment with OVCAR-5 ovarian, 83.1%; with OVCAR-4 ovarian, 42.8%; with SK-OV-3 ovarian, 23.1%; in the experiment on IGROV1 ovarian it was 78.7%. For the same molecule, the growth is 56.3% with OVCAR-3 ovarian, 72.1% with HS 578T breast, 43.4% with NCI/ADR-RES ovarian and 22.2% with T-47D breast.

Regarding `O=C(Nc1cccc(-c2cccc(F)c2)c1)C1CCN(Cc2cccc3cccnc23)CC1`, the growth was 19% in the experiment on RPMI-8226 leukemia; 72% with OVCAR-8 ovarian; 82.9% in the experiment on OVCAR-5 ovarian; 51.6% in the experiment on OVCAR-4 ovarian; 68.3% in the experiment with SK-OV-3 ovarian; 62.7% in the experiment with IGROV1 ovarian. In addition, the growth was 60.8% in the experiment on OVCAR-3 ovarian, 60.9% in the experiment on HS 578T breast, 73% in the experiment with NCI/ADR-RES ovarian and 29% in the experiment with T-47D breast.

Consider `O=C1NCc2ccc3c(-c4cccc(Cl)c4)c[nH]c3c21`, for which the growth in the experiment on RPMI-8226 leukemia is 25.8%; in the experiment with OVCAR-8 ovarian, 25.4%; in the experiment on OVCAR-5 ovarian, 39.7%; in the experiment with OVCAR-4 ovarian, 53.6%; in the experiment on SK-OV-3 ovarian it was 10.9%; in the experiment on IGROV1 ovarian, 32.2%. Moreover, the growth in the experiment with OVCAR-3 ovarian is -5.67% (active); with HS 578T breast, 31.3%; in the experiment on NCI/ADR-RES ovarian it was 6.99% (active); in the experiment with T-47D breast, 39%.

Consider `CCOC(=O)/C=C1\SC(=Nc2ccc(C#N)cc2)N(CCN2C(=O)/C(=C/C(=O)OCC)SC2=Nc2ccc(C#N)cc2)C1=O`, for which the growth with RPMI-8226 leukemia was -26.8% (active); in the experiment on OVCAR-8 ovarian, 5.38% (active); in the experiment on OVCAR-5 ovarian, 84.4%; with OVCAR-4 ovarian it was 50.8%; in the experiment with SK-OV-3 ovarian, 85.4%; in the experiment on IGROV1 ovarian, 23.7%. The growth was 7.13% (active) in the experiment on OVCAR-3 ovarian, 63.7% in the experiment with HS 578T breast, 43.7% with NCI/ADR-RES ovarian and 21.1% in the experiment with T-47D breast.

As to `COc1ccc(NC(=O)Nc2ccc(Nc3nc(C)cc(Nc4ccc(C)cc4)n3)cc2)cc1`, the growth in the experiment on RPMI-8226 leukemia was -45.9% (active); with OVCAR-8 ovarian, -56.6% (active); with OVCAR-5 ovarian, -85.7% (active); in the experiment with OVCAR-4 ovarian, -87.1% (active); with SK-OV-3 ovarian, 69%; in the experiment on IGROV1 ovarian, -70.5% (active). Moreover, the growth was -95.5% (active) in the experiment on OVCAR-3 ovarian, -21.6% (active) with HS 578T breast, -56.3% (active) in the experiment on NCI/ADR-RES ovarian and -60.1% (active) in the experiment on T-47D breast.

As for `C#CC[C@@H]1C[C@]2(C)[C@H]3CC[C@@H]4[C@H]5[C@H](C(=C)C)CC[C@]5(C(=O)O)CC[C@@]4(C)[C@]3(C)CC[C@H]2C(C)(C)[C@H]1O`, the growth with RPMI-8226 leukemia is 24.1%; in the experiment with OVCAR-8 ovarian it was 45.8%; in the experiment with OVCAR-5 ovarian, 95.7%; in the experiment on OVCAR-4 ovarian, -18.7% (active); in the experiment on SK-OV-3 ovarian it was 74.3%; in the experiment with IGROV1 ovarian it was 60.2%. For the same molecule, the growth in the experiment with OVCAR-3 ovarian is -33.5% (active); with HS 578T breast it was 33.4%; in the experiment with NCI/ADR-RES ovarian, 44%; in the experiment with T-47D breast, 51.1%.

Consider `CCOC(=O)C(=Cc1c(-c2ccccc2)[nH]c2ccccc12)C(=O)OCC`, for which the growth in the experiment on RPMI-8226 leukemia was -47.8% (active); in the experiment on OVCAR-8 ovarian it was 39.4%; in the experiment with OVCAR-5 ovarian, 98.3%; in the experiment on OVCAR-4 ovarian, 49.9%; in the experiment on SK-OV-3 ovarian, 94.5%; with IGROV1 ovarian, 34.7%. Further, the growth with OVCAR-3 ovarian is 38%; in the experiment on HS 578T breast, 59.5%; in the experiment on NCI/ADR-RES ovarian it was 24.7%; with T-47D breast, 21.1%.

Regarding `C#CCN1C(=O)c2ccccc2N(CC#C)C12CCN(Cc1cn(CC(=O)Nc3ccccc3C(N)=O)nn1)CC2`, the growth was 82.2% in the experiment on RPMI-8226 leukemia; 100% in the experiment on OVCAR-8 ovarian; 89.2% in the experiment with OVCAR-5 ovarian; 89% with OVCAR-4 ovarian; 106% in the experiment with SK-OV-3 ovarian; 82.4% with IGROV1 ovarian. The growth in the experiment with OVCAR-3 ovarian is 84.4%; in the experiment with HS 578T breast it was 91.8%; with NCI/ADR-RES ovarian, 80.5%; in the experiment on T-47D breast, 77%.

`Cc1ccc(C(=O)/C(=C/c2ccc([N+](=O)[O-])cc2)S(=O)Cc2ccccc2)cc1` (stereo not given): the growth with RPMI-8226 leukemia is -13% (active); with OVCAR-8 ovarian, 18.5%; in the experiment on OVCAR-5 ovarian, 39.5%; in the experiment with OVCAR-4 ovarian, 35%; in the experiment on SK-OV-3 ovarian it was 80.2%; with IGROV1 ovarian, -7.98% (active). For the same molecule, the growth was 0.0452% (active) with OVCAR-3 ovarian, -2.56% (active) in the experiment on HS 578T breast, 14.3% in the experiment on NCI/ADR-RES ovarian and -38.3% (active) in the experiment with T-47D breast.

As to `Nc1c(C(=O)Nc2cccc3ccccc23)sc2nc3c(cc12)CCCCC3`, the growth with RPMI-8226 leukemia is 24.9%; with OVCAR-8 ovarian it was 21.4%; in the experiment on OVCAR-5 ovarian, 44.1%; in the experiment on OVCAR-4 ovarian, 56.6%; in the experiment with SK-OV-3 ovarian it was 29.1%; with IGROV1 ovarian, 44.3%. Further, the growth in the experiment with OVCAR-3 ovarian was -25.2% (active); in the experiment on HS 578T breast, 30%; with NCI/ADR-RES ovarian it was 20.3%; with T-47D breast, 46.7%.

For `COCCOC(=O)COc1ccc(OC)cc1`, the growth is 97.3% with RPMI-8226 leukemia; 101% in the experiment on OVCAR-8 ovarian; 104% in the experiment with OVCAR-5 ovarian; 94.2% with OVCAR-4 ovarian; 112% with SK-OV-3 ovarian; 101% with IGROV1 ovarian. In addition, the growth with OVCAR-3 ovarian was 95.4%; in the experiment on HS 578T breast, 101%; with NCI/ADR-RES ovarian, 104%; with T-47D breast it was 120%.

Turning to `CN(C)CCCn1c2c(c3cc(-c4cccc(S(N)(=O)=O)c4)ccc3c1=O)C(=O)c1ccccc1-2`, the growth in the experiment on RPMI-8226 leukemia was 70.3%; in the experiment with OVCAR-8 ovarian, 56%; in the experiment on OVCAR-5 ovarian, 97.7%; in the experiment with OVCAR-4 ovarian it was 82.3%; with SK-OV-3 ovarian, 67.8%; with IGROV1 ovarian, 66.7%. The growth in the experiment on OVCAR-3 ovarian is 87.8%; with HS 578T breast, 99.6%; in the experiment with NCI/ADR-RES ovarian it was 70.6%; with T-47D breast, 74.7%.

Turning to `CC(=O)Nc1ccc2c(c1)Cc1cc(F)ccc1-2`, the growth with RPMI-8226 leukemia is 93.6%; with OVCAR-8 ovarian it was 97.5%; in the experiment with OVCAR-5 ovarian, 106%; in the experiment with OVCAR-4 ovarian, 109%; with SK-OV-3 ovarian, 106%; in the experiment with IGROV1 ovarian, 92.8%. For the same molecule, the growth in the experiment with OVCAR-3 ovarian is 98.6%; in the experiment on HS 578T breast it was 103%; in the experiment with NCI/ADR-RES ovarian, 97.5%; in the experiment with T-47D breast, 82.8%.

Turning to `NC(=O)C(O)(c1ccccc1)c1ccccc1`, the growth in the experiment on RPMI-8226 leukemia is 93.2%; in the experiment on OVCAR-8 ovarian, 98.2%; with OVCAR-5 ovarian it was 110%; in the experiment on OVCAR-4 ovarian it was 101%; in the experiment on SK-OV-3 ovarian, 97.2%; in the experiment with IGROV1 ovarian, 111%. Moreover, the growth in the experiment with OVCAR-3 ovarian was -48.6% (active); in the experiment on HS 578T breast, 97.1%; in the experiment on NCI/ADR-RES ovarian it was 102%; in the experiment on T-47D breast it was 90.1%.
